The whole screen tested about 5,500 compounds, of which about 2,000 (36%) were called active. About 18% were inconclusive and are not listed. No stated cut-off is given here; in the data, active means normalized growth mostly below about 0.91 (no sharp cut-off); inconclusive means no clear call, values can overlap the other calls; inactive means mostly above about 0.92. Some of the results follow.
Test: chemical genetic growth profiling, strain panel (AID 1159580);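 further: tested at 20 µM; growth read once vehicle control cultures reached saturation at 30 °C; 1 = growth at the plate median or of vehicle wells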
Conditions: growth OD

Measured: normalized growth

COc1ccc2c(c1OC)C(=O)O[C@@H]2[C@H]1c2cc3c(cc2CCN1C)OCO3
inactive: S. cerevisiae deletion strains, locus YJR075W, strain HOC1, stronger effect = lower value 1.02 | S. cerevisiae deletion strains, locus YKL009W, strain mrt4, stronger effect = lower value 1.03 | S. cerevisiae deletion strains, locus YKL068W, stronger effect = lower value 1.02 | S. cerevisiae deletion strains, locus YKL085W, strain MDH1 (second series), stronger effect = lower value 1.04 | S. cerevisiae deletion strains, locus YKL085W, strain MDH1, stronger effect = lower value 1.04 | S. cerevisiae deletion strains, locus YKL160W, strain elf1, stronger effect = lower value 0.974 | S. cerevisiae deletion strains, locus YKL190W, strain CNB1, stronger effect = lower value 1.02 | S. cerevisiae deletion strains, locus YKR001C, strain vps1, stronger effect = lower value 1.03 | S. cerevisiae deletion strains, locus YKR026C, strain gcn3, stronger effect = lower value 0.998 | S. cerevisiae deletion strains, locus YKR091W, strain srl3, stronger effect = lower value 0.997 | S. cerevisiae deletion strains, locus YLL001W, strain dnm1, stronger effect = lower value 0.994 | S. cerevisiae deletion strains, locus YLL026W, stronger effect = lower value 0.992 | S. cerevisiae deletion strains, locus YLL041C, strain sdh2, stronger effect = lower value 1 | S. cerevisiae deletion strains, locus YLR027C, strain aat2, stronger effect = lower value 0.996 | S. cerevisiae deletion strains, locus YLR039C, strain RIC1, stronger effect = lower value 1.07 | S. cerevisiae deletion strains, locus YLR058C, strain SHM2, stronger effect = lower value 1.02 | S. cerevisiae deletion strains, locus YLR102C, strain apc9, stronger effect = lower value 1.01 | S. cerevisiae deletion strains, locus YLR113W, strain HOG1, stronger effect = lower value 0.991 | S. cerevisiae deletion strains, locus YLR221C, strain rsa3, stronger effect = lower value 0.983 | S. cerevisiae deletion strains, locus YLR258W, strain gsy2, stronger effect = lower value 0.988 | S. cerevisiae deletion strains, locus YLR262C, strain YPT6 (second series), stronger effect = lower value 0.98 | S. cerevisiae deletion strains, locus YLR262C, strain YPT6, stronger effect = lower value 1.04 | S. cerevisiae deletion strains, locus YLR268W, strain sec22, stronger effect = lower value 1.01 | S. cerevisiae deletion strains, locus YLR320W, strain mms22, stronger effect = lower value 0.967 | S. cerevisiae deletion strains, locus YLR330W, strain CHS5, stronger effect = lower value 1.02 | S. cerevisiae deletion strains, locus YLR342W, strain FKS1 (second series), stronger effect = lower value 1.06 | S. cerevisiae deletion strains, locus YLR342W, strain FKS1, stronger effect = lower value 0.984 | S. cerevisiae deletion strains, locus YLR357W, strain rsc2, stronger effect = lower value 0.998 | S. cerevisiae deletion strains, locus YLR370C, strain arc18, stronger effect = lower value 1 | S. cerevisiae deletion strains, locus YLR371W, strain rom2, stronger effect = lower value 1.02 | S. cerevisiae deletion strains, locus YLR384C, strain iki3, stronger effect = lower value 0.983 | S. cerevisiae deletion strains, locus YLR418C, strain cdc73, stronger effect = lower value 1.02 | S. cerevisiae deletion strains, locus YML016C, strain PPZ1, stronger effect = lower value 1.01 | S. cerevisiae deletion strains, locus YML032C, strain rad52, stronger effect = lower value 1.03 | S. cerevisiae deletion strains, locus YML120C, strain ndi1, stronger effect = lower value 0.985 | S. cerevisiae deletion strains, locus YML124C, strain tub3, stronger effect = lower value 1.02 | S. cerevisiae deletion strains, locus YMR058W, strain fet3, stronger effect = lower value 0.998 | S. cerevisiae deletion strains, locus YMR078C, strain ctf18, stronger effect = lower value 1.03 | S. cerevisiae deletion strains, locus YMR125W, strain sto1, stronger effect = lower value 0.988 | S. cerevisiae deletion strains, locus YMR129W, stronger effect = lower value 1 | S. cerevisiae deletion strains, locus YMR205C, strain PFK2, stronger effect = lower value 0.971 | S. cerevisiae deletion strains, locus YMR223W, strain ubp8, stronger effect = lower value 1.03 | S. cerevisiae deletion strains, locus YMR231W, strain pep5, stronger effect = lower value 0.993 | S. cerevisiae deletion strains, locus YMR263W, strain SAP30, stronger effect = lower value 1.01 | S. cerevisiae deletion strains, locus YMR307W, strain GAS1, stronger effect = lower value 1.09 | S. cerevisiae deletion strains, locus YNL067W, strain RPL9B, stronger effect = lower value 1.01 | S. cerevisiae deletion strains, locus YNL071W, strain lat1, stronger effect = lower value 0.997 | S. cerevisiae deletion strains, locus YNL128W, strain TEP1, stronger effect = lower value 1.02 | S. cerevisiae deletion strains, locus YNL153C, strain GIM3, stronger effect = lower value 1.01 | S. cerevisiae deletion strains, locus YNL183C, strain NPR1, stronger effect = lower value 0.953 | S. cerevisiae deletion strains, locus YNL209W, strain ssb2, stronger effect = lower value 0.993 | S. cerevisiae deletion strains, locus YNL233W, strain BNI4, stronger effect = lower value 1.02 | S. cerevisiae deletion strains, locus YNL248C, strain rpa49, stronger effect = lower value 0.999 | S. cerevisiae deletion strains, locus YNL250W, strain rad50, stronger effect = lower value 1.02 | S. cerevisiae deletion strains, locus YNL271C, strain bni1, stronger effect = lower value 1.01 | S. cerevisiae deletion strains, locus YNL298W, strain CLA4, stronger effect = lower value 1.03 | S. cerevisiae deletion strains, locus YNL307C, strain MCK1, stronger effect = lower value 1.02 | S. cerevisiae deletion strains, locus YNL322C, strain KRE1 (second series), stronger effect = lower value 0.99 | S. cerevisiae deletion strains, locus YNL322C, strain KRE1, stronger effect = lower value 1.01 | S. cerevisiae deletion strains, locus YNR049C, strain mso1, stronger effect = lower value 0.996 | S. cerevisiae deletion strains, locus YNR052C, strain pop2, stronger effect = lower value 1.02 | S. cerevisiae deletion strains, locus YOL006C, strain TOP1, stronger effect = lower value 1.04 | S. cerevisiae deletion strains, locus YOL012C, strain htz1 1.03 | S. cerevisiae deletion strains, locus YOL147C, strain pex11, stronger effect = lower value 1.02 | S. cerevisiae deletion strains, locus YOR001W, strain rrp6, stronger effect = lower value 0.998 | S. cerevisiae deletion strains, locus YOR061W, strain CKA2, stronger effect = lower value 1.02 | S. cerevisiae deletion strains, locus YOR069W, strain VPS5, stronger effect = lower value 1.02 | S. cerevisiae deletion strains, locus YOR070C, strain gyp1, stronger effect = lower value 0.984 | S. cerevisiae deletion strains, locus YOR080W, strain dia2, stronger effect = lower value 0.987 | S. cerevisiae deletion strains, locus YOR083W, strain WHI5, stronger effect = lower value 0.985 | S. cerevisiae deletion strains, locus YOR106W, strain vam3, stronger effect = lower value 0.972 | S. cerevisiae deletion strains, locus YOR136W, strain idh2, stronger effect = lower value 1.02 | S. cerevisiae deletion strains, locus YOR144C, strain elg1, stronger effect = lower value 1.02 | S. cerevisiae deletion strains, locus YOR184W, strain ser1, stronger effect = lower value 1.04 | S. cerevisiae deletion strains, locus YOR231W, strain MKK1, stronger effect = lower value 0.994 | S. cerevisiae deletion strains, locus YOR265W, strain rbl2, stronger effect = lower value 0.996 | S. cerevisiae deletion strains, locus YOR270C, strain vph1, stronger effect = lower value 1.01 | S. cerevisiae deletion strains, locus YOR290C, strain snf2, stronger effect = lower value 0.989 | S. cerevisiae deletion strains, locus YOR316C, strain cot1, stronger effect = lower value 1.02 | S. cerevisiae deletion strains, locus YPL051W, strain arl3, stronger effect = lower value 0.976 | S. cerevisiae deletion strains, locus YPL055C, strain LGE1, stronger effect = lower value 1.03 | S. cerevisiae deletion strains, locus YPL078C, strain atp4, stronger effect = lower value 1 | S. cerevisiae deletion strains, locus YPL106C, strain sse1, stronger effect = lower value 0.976 | S. cerevisiae deletion strains, locus YPL240C, strain hsp82, stronger effect = lower value 0.995 | S. cerevisiae deletion strains, locus YPL241C, strain CIN2, stronger effect = lower value 1.01 | S. cerevisiae deletion strains, locus YPL256C, strain CLN2, stronger effect = lower value 0.971 | S. cerevisiae deletion strains, locus YPR119W, strain clb2, stronger effect = lower value 1.02 | S. cerevisiae deletion strains, locus YPR141C, strain kar3, stronger effect = lower value 1.03 | S. cerevisiae deletion strains, locus YPR163C, strain tif3, stronger effect = lower value 1.03 | S. cerevisiae deletion strains, locus YPR167C, strain met16, stronger effect = lower value 1.02 | S. cerevisiae deletion strains, strain wtn01, stronger effect = lower value 1.02 | S. cerevisiae strains, strain wild type, stronger effect = lower value 1.01
